# Source: PubChem
# CYP2C19 inh: blocks human cytochrome P450 2C19. 96,000 compounds, 21% hits. inhibition, % at 5 µM. CYP2C19 Supersomes, luciferin-H EGE luminescence, 30 min. AID 778;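 active = CYP2C19 inhibition above a set limit at 5 µM in the primary screen, cut at about 50% in these data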;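 note: plate controls were negative control wells for no effect and 2.5 mM tranylcypromine positive control for full effect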
# PLAP activator: activates human placental alkaline phosphatase. P05187. purified PLAP enzyme, luminescent substrate read-out; active compounds read high. activation fold at 20 µM. 96,000 compounds, 1.2% hits. AID 696; in the data active = activation fold above about 2
# CYP2C9 activ: activators of human CYP2C9; P11712; recombinant CYP2C9, luciferin-H conversion, luminescence; active compounds read high; factor 1 = untreated enzyme, 0 = blocked; activation factor at 5 µM; 96,000 compounds, 1.4% hits; AID 1024;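 active = activation factor of 2 or more for CYP2C9 at a 5 µM dose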;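 note: 0 = sulfaphenazole-blocked wells and 1 = vehicle-only wells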
# Target sequence (P11712 whole entry, looked up): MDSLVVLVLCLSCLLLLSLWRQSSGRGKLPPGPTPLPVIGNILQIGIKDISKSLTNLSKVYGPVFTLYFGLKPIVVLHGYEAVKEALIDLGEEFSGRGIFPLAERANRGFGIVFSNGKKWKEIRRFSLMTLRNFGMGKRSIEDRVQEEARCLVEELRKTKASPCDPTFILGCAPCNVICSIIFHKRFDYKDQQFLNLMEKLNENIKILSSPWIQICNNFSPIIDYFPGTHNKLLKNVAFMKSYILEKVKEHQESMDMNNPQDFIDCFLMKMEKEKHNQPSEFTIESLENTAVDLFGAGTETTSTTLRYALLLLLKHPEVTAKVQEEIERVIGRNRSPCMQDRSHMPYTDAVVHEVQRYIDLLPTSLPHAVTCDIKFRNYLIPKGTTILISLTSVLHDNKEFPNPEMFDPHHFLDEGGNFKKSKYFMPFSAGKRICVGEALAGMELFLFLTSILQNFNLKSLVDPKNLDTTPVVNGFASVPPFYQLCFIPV
# CYP2C19 activ: increases human CYP2C19 enzyme activity | recombinant CYP2C19, luciferin-H EGE luminescence; active compounds read high; 0 = fully inhibited enzyme, 1 = untreated enzyme | activation factor at 5 µM | 96,000 tested, under 10 active;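 active = activation factor of at least 2 at 5 µM in the primary screen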;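 note: 0 = wells with 2.5 mM tranylcypromine and 1 = vehicle-only wells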
# CYP2C9 inhib: inhibitors of human CYP2C9; P11712; CYP2C9 Supersomes, luciferin-H conversion, luminescence; inhibition, % at 5 µM; 96,000 compounds, 20% hits; AID 777;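 active = blocking of liver enzyme CYP2C9 beyond about 50% at 5 µM, limit read from the data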
# * hit, by the source's call. Hits are enriched below; roughly 31% of the tested compounds scored in any of these assays.
SMILES,CYP2C19 inh,PLAP activator,CYP2C9 activ,CYP2C19 activ,CYP2C9 inhib
CCN=C(NCC)SC1CC(=O)N(c2cccc(OC)c2)C1=O (stereo not given),78.7*,1.1,2.1*,0.2,-109.8
CCCc1n[nH]c2c1C(=O)CC(C)(C)C2,1.1,0.9,1.1,1,-7.0
CCOC(=O)CSC1=C(C#N)C(c2ccccc2C)C2=C(CCCC2=O)N1 (stereo not given),50.4*,0.8,0.2,0.5,78.6*
CC(C)=C1C(=O)NN(c2ccc(F)c(Cl)c2)C1=O,-3.6,1,1,1,-2.0
COC(=O)CSC1=C(C#N)C(c2ccccc2)CC(=O)N1 (stereo not given),35.9,0.9,0.7,0.6,28.1
Cc1nnc2n(-c3ccccc3)c(=O)c3c4c(sc3n12)COC(C(C)C)C4 (stereo not given),7.7,1.4,0.8,0.9,16.4
CC(C)c1nc2oc3c(NCC4CCCO4)ncnc3c2c2c1CCC2 (stereo not given),30.2,1.7,0.6,0.7,41.5
COc1ccc2[nH]c(=O)c(CN(Cc3ccco3)C(c3nnnn3Cc3ccccc3)C(C)C)cc2c1 (stereo not given),43.6,1.6,0.3,0.6,70.4*
COc1cccc(NC(=O)CC2C(=O)NC3CCCCC3N2C(=O)c2ccc(F)cc2)c1 (stereo not given),18.4,1.6,0.5,0.8,49.6
COc1cc2ccccc2cc1C(=O)O,21.1,1,0.2,0.8,82.0*
Cc1noc(C)c1COC(=O)c1cccc(S(=O)(=O)N2c3ccccc3CC2C)c1 (stereo not given),58.6*,1,0.2,0.4,80.1*
Cc1ccccc1NS(=O)(=O)c1ccc(F)cc1,95.7*,0.8,0.4,0,63.5*
O=C1OCC2=C1C(c1ccc3c(c1)OCO3)Sc1ccccc1N2 (stereo not given),95.9*,0.9,0.3,0,69.5*
CCOc1ncccc1C(=O)NCC1COc2ccccc2O1 (stereo not given),87.7*,1.8,0.1,0.1,88.4*
CCOC(=O)c1sc(NC(=O)C(CC)OC(=O)C(CC(C)C)NC(=O)c2ccccc2)nc1C (stereo not given),54.8*,1.1,0.8,0.5,22.1
Cn1cc(SCC(=O)NCC2CCCO2)c2ccccc21 (stereo not given),35.7,1,2.2*,0.6,-120.0
O=C1NN(c2ccc(F)c(Cl)c2)C(=O)/C1=C\c1cccc(OC(=O)c2cccs2)c1,-16.7,1.4,0.5,1.2,51.1*
O=c1[nH]c(-c2ccccc2O)nc2c1CCCC2,6.3,1.1,0.8,0.9,18.4
Cn1c(SCC(=O)NCCc2ccccc2)nnc1-c1ccncc1,14.0,1,1,0.9,3.8
Cc1cc(S(=O)(=O)N(Cc2ccc3c(c2)OCO3)CC2CCCO2)ccc1-n1cnnn1 (stereo not given),94.8*,1.6,0.3,0.1,69.2*
O=C1Nc2ccc(S(=O)(=O)NCCC3=CCCCC3)c3cccc1c23,61.4*,0.8,0.6,0.4,36.6
CCOc1ccc(-c2cc(C(=O)Nc3ccc4c(c3)OCCO4)c3ccccc3n2)cc1,48.8,0.9,0.2,0.5,78.3*
CCOC(=O)Nc1cc(C)ccc1OC,-4.5,1.2,1.3,1,-30.5
O=C(Nc1ccc2c(c1)OCO2)c1noc2c1CCCCC2,21.8,0.9,0.1,0.8,88.7*
COc1ccc(C(C)(C)C)cc1NC(=O)c1cncc(Br)c1,18.7,1,0.7,0.8,28.5
SMILES,CYP2C19 inh,PLAP activator,CYP2C9 activ,CYP2C19 activ,CYP2C9 inhib
CC(=O)N1CCc2cc(S(=O)(=O)NC(C(=O)Nc3ccc4c(c3)OCCO4)C(C)C)ccc21 (stereo not given),38.9,1.1,0.5,0.6,51.7*
COC(=O)c1cc(OC)c(OCc2cc(C(=O)OC)oc2C)c(OC)c1,52.5*,0.8,0.8,0.5,22.3
CCn1c(CNc2cccc(Cl)c2)nnc1SCc1ccccc1,55.8*,0.8,0.7,0.4,33.3
C=CCn1c(-c2ccc(Cl)cc2)c[nH]c1=S,66.4*,0.8,0.6,0.3,42.3
COc1ccc(CCNc2nnc(Sc3nnnn3-c3ccccc3)s2)cc1OC,73.3*,1.4,0.9,0.3,7.9
COC(=O)c1sccc1NC(=O)c1ccc(Br)s1,1.2,1.2,1,1,-4.3
COc1ccccc1CNC(=O)C(CCSC)NC(=O)C1CCC(C)CC1 (stereo not given),18.4,1.1,0.8,0.8,19.5
COC(=O)c1ccc(Oc2ccc(C(C)(C)C)cc2)c([N+](=O)[O-])c1,38.1,0.9,0.4,0.6,59.5*
Cc1ccc(OCc2nc(-c3ccc(-n4cccc4)cc3)no2)cc1C,0.5,0.8,1.9,1,-90.8
C=CCSc1n[nH]c(-c2ccccc2)n1,35.5,0.8,0.9,0.6,10.1
CC(C)Cc1nc2n[nH]c(N)c2c2c1CCC2,-14.9,1,1.1,1.1,-13.8
CC(C)n1nnnc1C(c1ccc(F)cc1)N1CCN(C2CCCC2)CC1 (stereo not given),2.2,1.8,1.1,1,-10.2
Cc1c(NC(=O)CCN2C(=O)c3ccccc3C2=O)c(=O)n(-c2ccccc2)n1C,-12.0,1.4,1.2,1.1,-16.1
CCOC(=O)C1CCCN(S(=O)(=O)c2ccccc2)C1 (stereo not given),32.7,1,0.9,0.7,5.0
CC(C)(C)C(=O)Nc1ccc(C(=O)Nc2cccnc2)cc1,4.2,1.4,0.8,1,16.9
CCOC(=O)C(CCCOc1ccccc1)C(=O)OCC,19.6,0.9,1,0.8,4.7
c1ccc(CCn2nnnc2C(c2cccnc2)N2CCN(c3ccccc3)CC2)cc1 (stereo not given),80.7*,1.6,0.3,0.2,72.7*
CN(C)S(=O)(=O)c1ccc(NC(=O)c2cc3ccccc3o2)cc1,14.2,0.7,1,0.9,3.3
CCc1ccc2c(c1)/C(=C/C(=O)c1cccs1)C(=O)N2,8.4,0.7,0.8,0.9,20.3
Cc1ccc(SC(=O)COc2ccccc2C)cc1,8.9,0.9,0.9,0.9,11.7
CCOC(=O)c1cc(NC(=O)OC)c(C)nc1C,-3.8,0.9,1.2,1,-21.1
CC(C)CC(NC(=O)c1ccco1)C(=O)Nc1ccc2c(c1)OCCO2 (stereo not given),17.9,1,0.9,0.8,14.0
Cc1[nH]nc2c1C(C(C)C)C(C#N)=C(N)O2 (stereo not given),42.6,1.3,0.7,0.6,26.6
CC1CN(S(=O)(=O)c2cccc(C(=O)OCC(=O)Nc3ccc4c(c3)OCO4)c2)CC(C)O1 (stereo not given),23.4,1.2,0.5,0.8,46.3
CCC(C)(C)n1nnnc1C(C(C)C)N1CCC(C(N)=O)CC1 (stereo not given),-3.6,1,1,1,1.6
CCC1Oc2ccc(C)cc2N(CC(=O)N(Cc2cccnc2)Cc2ccc(C)o2)C1=O (stereo not given),71.8*,1.5,0.4,0.3,62.7*
COc1c(F)c(F)c(C(=O)Nc2ccc(N3CCN(Cc4ccccc4)CC3)cc2)c(F)c1F,-22.2,1,0.4,1.2,57.4*
NCCOc1ccccc1Cc1ccccc1,32.0,0.8,0.8,0.7,21.6
